# Source: PubChem (National Center for Advancing Translational Sciences (NCATS))
# Rows were chosen to be rich in hits. Some 3% of all compounds tested hit in one or more screens of this group.
# mTORC1 inh: mTORC1 pathway inhibition measured by phospho-rpS6; Tsc2-/- p53-/- MEF, phospho-rpS6 immunofluorescence/PI, 24 h; Potency, µM (titrated, usually from 38.3 µM), without a hit: top-dose activity change, negative = inhibition, most hits filed as inhibitors; 0.78% of 44,000 active;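 also: plate controls were DMSO for no effect and rapamycin for full effect; nearly all actives have a fitted effect of over 50% in size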
#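 Cell-based qHTS: Tsc2-/- p53-/- MEF, 24 h cpd, 37 °C; fix/perm, anti-phospho-S6 Alexa-488 + PI; Acumen 488 nm scan; pS6/PI ratio, % positive cells; rapamycin 7.5 nM = inhibition ref; PI count = viability.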
# PMP22 txn prim: modulators of PMP22 gene transcription in S16 Schwann cells; Potency, µM (top dose mostly 57.5 µM), for inactives: at the top dose activity change, negative = inhibition, actives largely listed as inhibitors; AID 1508649; S16 Pmp22-F2sN Schwann cells, FLuc/NLuc coincidence luminescence, 24 h; 2% of 43,000 active; active = clear falling dose curves in both reporters; inconclusive = both reporters move, but less clearly or upward; inactive = either reporter flat; the % is the NLuc reporter signal
#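 S16 Schwann cells carrying FLuc/NLuc coincidence reporter in the Pmp22 3' UTR treated with compound 24 h at 37C; FLuc then NLuc luminescence read sequentially by dual-luciferase reagents.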
# OvCa metastasis: ovarian cancer metastasis inhibition, 3D TME model. SKOV3ip1-GFP adhesion/invasion on 3D omental model, fluorescence. Potency, µM (top dose mostly 45.8 µM), for the others: at the top dose activity change, negative = inhibition, usual class: inhibitors. 0.1% of 46,000 active. AID 1963576;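 also: plate controls were DMSO wells for no effect and tomatine positive control wells for full effect; nearly all actives have a fitted effect of over 65% in size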
#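 Primary human omental fibroblast/mesothelial 3D culture pre-formed 48 h. SKOV3ip1-GFP cells added with compounds (0.36-46 umol/L), incubated 2 h RT/16 h 37 C, fixed; GFP cells quantified at 488/509 nm.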
# S16 F2sN tox: S16 Schwann cell cytotoxicity. 0.48% of 43,000 active. S16 Pmp22-F2sN Schwann cells (luciferase reporters placed in the Pmp22 gene) viability, CellTiter-Glo, 24 h. Potency, µM (titrated, usually from 57.5 µM), for inactives: at the top dose activity change, negative = cytotoxicity, usual class: cytotoxic; also: nearly all actives have a fitted effect of over 65% in size
#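 CellTiter-Glo counter-screen, qHTS, 1536-well. Cells: S16(c9) Pmp22-F2sN, 500-1,000/well in DMEM + 10% FBS. Cpd 23 nL pin transfer, 24 h, 37C/5% CO2. Read: luminescence, CCD imager.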
# p53null 39C tox: p53 null cell cytotoxicity, nonpermissive temperature; H1299 p53-null (neo) cells, 39C, ATPlite viability, 24 h; Potency, µM (series often up to 46.1 µM), for the others: at the highest dose activity, negative = cell killing, actives largely listed as cytotoxic; 0.97% of 55,000 active;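 also: 0% = DMSO only and -100% = full killing by 100 µM tamoxifen; nearly all actives have a fitted effect of over 50% in size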
#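 Following overnight plating at 37C (600 cells/well), H1299-neo or H1299-p53A138V cells are dosed up to 46 uM. Incubation lasts 24 hr at 39C before ATP detection.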
# p53null 32C kill: selectivity test: cytotoxicity in p53 null cells, permissive temperature | H1299-neo p53 null cells, ATP luminescence, 24 h, 32C | Potency, µM (top dose mostly 46.1 µM), inactives show at the top dose activity change, negative = cytotoxicity, usual class: cytotoxic | 0.62% of 55,000 active | AID 903;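 also: 0% = DMSO only and -100% = full killing by 100 µM tamoxifen; nearly all actives have a fitted effect of over 55% in size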
#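 Cells lacking p53 (H1299-neo) are plated at 600 per well and allowed to settle overnight at 37C. Test compounds (up to 46 uM) are added and held 24 hours at 32C, then ATP is quantified by luminescence.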
# Numbers without * were called inactive; i = inactive; ? = inconclusive; . = not tested or not shown. Unless noted, calls follow the shape of the dose curve; as a rule, active = well fitted curve in the direction sought with a large enough effect; inconclusive = small, poorly fitted or top-dose-only effect, or another doubt; inactive = no such curve, though single readings can be large; an effect the other way counts as inactive or inconclusive. Unless noted, % is scaled to controls: 0 for no effect and ±100 for the full control effect; potency is read from the fitted curve at half-maximal effect.
SMILES,mTORC1 inh,PMP22 txn prim,OvCa metastasis,S16 F2sN tox,p53null 39C tox,p53null 32C kill
Cc1ccc(-n2ncc3c(N(C)Cc4ccccc4)ncnc32)cc1,12%,-3%,-4%,4%,20%,13µM*
CC(C)NC(=O)C1CCN(C(=O)c2cc3sccc3n2Cc2ccc(Cl)cc2)CC1,1%,9.5µM*,-3%,?,-7%,14%
CC(C)(C)OC(=O)N[C@H]1CCCCCC=C[C@@H]2C[C@@]2(C(=O)NS(=O)(=O)C2CC2)NC(=O)[C@@H]2C[C@@H](OC(=O)N3Cc4cccc(F)c4C3)CN2C1=O,.,.,10%,.,.,.
COc1ccc(/C=C/C(=O)Nc2ccc3nc4c(c(Nc5ccc(OC)c(OC)c5)c3c2)CCCC4)cc1,3.7µM*,?,5µM*,?,6.3µM*,13µM*
CCOc1ccc(NC(=O)Cc2ccc(NC(=O)N3CCCCc4ccccc43)cc2)cc1,-4%,-10%,-1%,14µM*,-15%,-3%
CCOc1cccc(C2CC(=O)Nc3cc4c(cc32)OCCO4)c1 (stereo unspecified),21µM*,?,-18%,?,7%,27%
CC[C@H]1OC(=O)[C@H](C)[C@@H](O[C@H]2C[C@@](C)(OC)[C@@H](O)[C@H](C)O2)[C@H](C)[C@@H](O[C@@H]2O[C@@H](C)C[C@H](N(C)C)[C@@H]2O)[C@](C)(O)C[C@@H](C)C(=O)[C@H](C)[C@@H](O)[C@]1(C)O,.,.,-10%,.,.,.
COc1ccc(C2=N[C@H](c3ccc(Cl)cc3)[C@H](c3ccc(Cl)cc3)N2C(=O)N2CCNC(=O)C2)c(OC(C)C)c1,.,.,25%,.,.,.
Cc1ccc(Cn2c(=O)n(Cc3ccccc3)c(=O)c3c(C)c(C)sc32)cc1,3%,-6%,i,-8%,18%,1%
COc1ccc(CCNS(=O)(=O)c2c(C)nc3sc(C)cn3c2=O)cc1OC,-11%,-9%,4%,17%,2%,6%
CCOC(=O)c1[nH]c2ccccc2c1NC(=O)c1cc(Cl)ccc1Cl,-29%,?,i,-2%,?,-28%
C=C1C(=O)[C@@]23C(CC[C@@H]1[C@H]2O)[C@@]12CO[C@]3(O)[C@@H](O)[C@@H]1C(C)(C)CC[C@@H]2O (stereo partly specified),.,.,19µM*,.,.,.
COc1ccccc1CNC(=O)CCCn1c(=O)c2cccn2c2ccccc21,18µM*,?,12%,-4%,-16%,0%
CN(C(=O)c1ccc(F)cc1C(F)(F)F)C1CCN(c2nnc(-c3ccnn3C)c3ccccc23)CC1,.,.,-26%,.,.,.
CCOc1ccc(/C=C/c2nc3ccccc3n2S(=O)(=O)c2ccc(Br)cc2)cc1,-2%,-1%,-6%,-7%,7.9µM*,13µM*
Cc1ccc(NC(=O)c2oc3ccc4c(c3c2C)C(=O)CC(C)(C)O4)c(C)c1,6%,-6%,-15%,16%,-6%,-16%
Nc1ccc2oc(-c3ccccc3Br)nc2c1,-2%,?,3%,-2%,13µM*,?
COc1ccc(-n2c(SCc3nc(-c4ccc(Cl)cc4)no3)nnc2-c2ccncc2)cc1,6%,?,-26%,?,33%,31%
Cc1nn(C(C)C(=O)NC2CCCCC2)c(=O)c2c1sc1ccccc12 (stereo unspecified),1µM*,40%,7%,7%,13µM*,-26%
CCCCNC(=O)c1nn(-c2ccc(C)cc2)c(=O)c2c1c1ccccc1n2C,1%,-20%,7%,16µM*,-21%,-5%
CC[C@@]1(O)C[C@H](O[C@H]2C[C@H](N(C)C)[C@H](O[C@H]3C[C@H](O)[C@H](O[C@H]4CCC(=O)[C@H](C)O4)[C@H](C)O3)[C@H](C)O2)c2c(cc3c(c2O)C(=O)c2c(O)cccc2C3=O)[C@@H]1C(=O)OC,.,.,6%,.,.,.
CCC(C)S(=O)(=O)c1oc(-c2cccs2)nc1S(=O)(=O)c1ccccc1 (stereo unspecified),1.2µM*,1.4µM*,-20%,2.5µM*,?,25µM*
O=C(CCSCc1cccc(Cl)c1)N1CCN(c2ccc(Cl)cc2)CC1,3%,6%,-3%,11%,-2%,5%
O=C(NCCc1ccccc1Cl)c1ccc(Cn2c(=O)c3cccn3c3cccnc32)cc1,5%,?,?,1%,10µM*,?
Nc1cc(-c2nc3ncccc3o2)ccc1Cl,.,.,.,.,8%,-28%
SMILES,mTORC1 inh,PMP22 txn prim,OvCa metastasis,S16 F2sN tox,p53null 39C tox,p53null 32C kill
Cc1ccc2nc(-c3ccc(NC(=O)CN4C(=O)c5ccccc5C4=O)cc3)sc2c1,.,.,.,.,.,22µM*
COc1c(C)c2c(c(O)c1CC=C(C)CCC(=O)O)C(=O)OC2,.,.,-8%,.,.,.
CCOc1ccc(N2CC(c3nc4ccccc4n3CCC3CCCCC3)CC2=O)cc1 (stereo unspecified),8%,?,4%,-29%,35%,24%
CCCCc1nn2c(=O)cc(COC(=O)c3cccc(NC(=O)c4cccc(C)c4)c3)nc2s1,8%,?,-9%,3%,0%,-6%
Fc1ccc(Nc2nc3nonc3nc2Nc2cccc(C(F)(F)F)c2)cc1,?,7.3µM*,-3%,8.9µM*,5.6µM*,?
Cc1cc(OCCn2c(C3CC(=O)N(Cc4ccc(F)cc4)C3)nc3ccccc32)ccc1Cl (stereo unspecified),2%,?,?,-2%,-4%,-11%
